Measured values from PubChem BioAssay (NCATS).
Where “and” joins values, the source holds several entries; their conditions need not be identical. Identical values can stand only once. Results filed as inconclusive are left out. Calls of active or inactive are those of the source. Unless noted, calls follow the shape of the full dose curve.

Tests used:
[1] = qHTS assay for small molecule agonists of retinoid X receptor alpha signaling (AID 588544); conditions: HEK293T RXRa-UAS-bla, beta-lactamase reporter, 18 h; 530 nm emission;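 as to activation: 0% = DMSO basal wells and 100% = reference agonist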
[2] = molecular target: Retinoic acid receptor RXR-alpha (Homo sapiens) (UniProt P19793); assay: as above; conditions: HEK293T RXRa-UAS-bla, beta-lactamase reporter, 18 h; series mostly up to 76.7 µM
Retinoic acid receptor RXR-alpha (Homo sapiens), sequence (P19793 whole entry, looked up): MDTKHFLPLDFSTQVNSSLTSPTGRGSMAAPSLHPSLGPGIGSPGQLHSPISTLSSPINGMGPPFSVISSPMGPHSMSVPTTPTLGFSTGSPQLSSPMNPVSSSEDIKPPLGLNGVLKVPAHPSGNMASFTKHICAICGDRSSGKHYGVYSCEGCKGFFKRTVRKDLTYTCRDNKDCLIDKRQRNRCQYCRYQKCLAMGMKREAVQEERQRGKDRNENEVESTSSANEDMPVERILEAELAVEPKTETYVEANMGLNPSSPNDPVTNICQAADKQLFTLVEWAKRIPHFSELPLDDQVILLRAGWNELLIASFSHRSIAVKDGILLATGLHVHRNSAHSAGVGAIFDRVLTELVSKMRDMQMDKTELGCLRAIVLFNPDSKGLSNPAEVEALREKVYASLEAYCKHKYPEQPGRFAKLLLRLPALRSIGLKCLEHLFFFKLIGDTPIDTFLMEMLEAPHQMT

[3] = molecular target: Thyroid hormone receptor beta (Homo sapiens) (UniProt P10828); assay: qHTS assay for small molecule agonists of thyroid hormone receptor beta signaling (AID 588545); conditions: TR-UAS-bla GripTite HEK 293, beta-lactamase ratio, agonist mode, 18 h, percent of T3 response, DMSO as zero; series mostly up to 76.7 µM;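 also: 0% = DMSO only and 100% = 10 nM T3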
Thyroid hormone receptor beta (Homo sapiens), sequence (P10828 whole entry, looked up): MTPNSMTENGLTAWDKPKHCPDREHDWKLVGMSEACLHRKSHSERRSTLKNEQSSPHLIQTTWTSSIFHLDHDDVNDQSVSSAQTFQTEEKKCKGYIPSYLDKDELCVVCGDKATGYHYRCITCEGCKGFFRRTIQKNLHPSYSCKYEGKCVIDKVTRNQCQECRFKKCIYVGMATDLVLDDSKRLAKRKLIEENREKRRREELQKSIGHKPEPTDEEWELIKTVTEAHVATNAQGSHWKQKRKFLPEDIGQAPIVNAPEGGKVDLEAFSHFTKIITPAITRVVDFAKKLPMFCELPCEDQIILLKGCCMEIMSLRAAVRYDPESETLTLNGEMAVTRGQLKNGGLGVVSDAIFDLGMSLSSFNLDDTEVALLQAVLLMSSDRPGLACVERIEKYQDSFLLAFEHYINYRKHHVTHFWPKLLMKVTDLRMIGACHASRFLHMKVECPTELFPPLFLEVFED
Outline: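 Efficacy and EC50 values derive from Hill fits of qHTS titration data, normalized to 10 nM T3 and DMSO-only wells. HEK 293 reporter cells were stimulated for 18 hrs at 37 C, with beta-lactamase activity measured by CCF4 fluorescence.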

[4] = qHTS assay for small molecule antagonists of retinoid X receptor alpha signaling (AID 588546; active = well fitted inhibition curve with a large enough effect in the signal ratio, with a control signal flat, not every such curve was filed as active; the % refers to the signal ratio;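 also: cells stimulated with 9-cis-retinoic acid as agonist; % is scaled to controls: 0 for no effect and ±100 for the full control effect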); conditions: HEK293T RXRa-UAS-bla, beta-lactamase ratio, antagonist mode; measured here: W530 green channel, cytotoxicity proxy
Outline: (§1)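 Beta-lactamase reporter inhibition, read as CCF4 fluorescence ratio (ex 405, em 460/530 nm) after 2 h at RT. HEK293T UAS-bla cells, 2500/well, were stimulated with 9-cis-RA at 500 or 100 nM final alongside test compound for 18 h at 37 C.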

[5] = molecular target: Retinoic acid receptor RXR-alpha (Homo sapiens) (UniProt P19793); assay: as above; conditions: HEK293T RXRa-UAS-bla, beta-lactamase ratio, antagonist mode
Outline: as §1

[6] = molecular target: Thyroid hormone receptor beta (Homo sapiens) (UniProt P10828); assay: qHTS assay for small molecule antagonists of thyroid hormone receptor beta signaling (AID 588547; active = well fitted inhibition curve with a large enough effect in the signal ratio, with a control signal flat, not every such curve was filed as active; the % refers to the signal ratio;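 also: cells stimulated with 0.4 nM T3 agonist during compound exposure; % is scaled to controls: 0 for no effect and ±100 for the full control effect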); conditions: TR-UAS-bla HEK293, beta-lactamase ratio, antagonist mode, 18 h
Outline: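 TR-UAS-bla GripTite HEK293 cells in 2% charcoal/dextran FBS medium were preincubated 4 h at 37 C, given compound (0.59 nM to 92 uM) plus 0.4 nM T3 (final) for 18 h, then CCF4 for 2 h at RT; Hill fit gave IC50.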

[7] = qHTS assay for small molecule activators of the p53 signaling pathway (AID 651743; active = well fitted activation curve with a large enough effect in the signal ratio, not every such curve was filed as active; the % refers to the signal ratio; also: % of control where 0% means no effect); conditions: HCT-116 p53RE-bla, beta-lactamase FRET ratio, 16 h; stronger effect = higher value
Outline: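 Cell-based beta-lactamase reporter (p53 response elements, HCT-116 background). After a 5-hour preincubation, cells received compound for 16 hours at 37 C; substrate development ran 2 hours at room temperature.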

[8] = qHTS assay for small molecule activators of the nuclear factor-kappa B (NF-kB) signaling pathway (AID 651749; active = well fitted activation curve with a large enough effect in the signal ratio; the % refers to the signal ratio; also: % of control where 0% means no effect); conditions: NF-kB-bla ME-180 cells, beta-lactamase FRET ratio, 16 h; stronger effect = higher value
Outline: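 Screening used 2,000 ME-180 reporter cells per well exposed to pinned compound (23 nL) or DMSO; after 16 hr at 37C, beta-lactamase expression under NF-kB control was assessed through FRET.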

[9] = qHTS assay for small molecule agonists of the antioxidant response element (ARE) signaling pathway (AID 651741; active = well fitted activation curve with a large enough effect in the signal ratio; the % refers to the signal ratio; also: % of control where 0% means no effect); conditions: HepG2 ARE-bla reporter, beta-lactamase FRET ratio, 16 h; series mostly up to 96 µM
Outline: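 Compounds in DMSO are pinned onto HepG2 ARE-bla cells (2,000/well) that were preincubated 5 h; plates stay 16 h at 37 C, then beta-lactamase activity is detected with LiveBLAzer B/G substrate by fluorescence.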

[10] = molecular target: Voltage-gated inwardly rectifying potassium channel KCNH2 (Homo sapiens) (UniProt Q12809); assay: qHTS Assay for Small Molecule Inhibitors of the Human hERG Channel Activity (AID 588834; active = well fitted inhibition curve with a large enough effect;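 also: lower thallium flux fluorescence means stronger hERG block; nearly all actives have a fitted effect of over 50% in size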; also: potency is read from the fitted curve at half-maximal effect); conditions: U2OS BacMam hERG, FluxOR thallium flux fluorescence; series mostly up to 92.2 µM
Voltage-gated inwardly rectifying potassium channel KCNH2 (Homo sapiens), sequence (Q12809 whole entry, looked up): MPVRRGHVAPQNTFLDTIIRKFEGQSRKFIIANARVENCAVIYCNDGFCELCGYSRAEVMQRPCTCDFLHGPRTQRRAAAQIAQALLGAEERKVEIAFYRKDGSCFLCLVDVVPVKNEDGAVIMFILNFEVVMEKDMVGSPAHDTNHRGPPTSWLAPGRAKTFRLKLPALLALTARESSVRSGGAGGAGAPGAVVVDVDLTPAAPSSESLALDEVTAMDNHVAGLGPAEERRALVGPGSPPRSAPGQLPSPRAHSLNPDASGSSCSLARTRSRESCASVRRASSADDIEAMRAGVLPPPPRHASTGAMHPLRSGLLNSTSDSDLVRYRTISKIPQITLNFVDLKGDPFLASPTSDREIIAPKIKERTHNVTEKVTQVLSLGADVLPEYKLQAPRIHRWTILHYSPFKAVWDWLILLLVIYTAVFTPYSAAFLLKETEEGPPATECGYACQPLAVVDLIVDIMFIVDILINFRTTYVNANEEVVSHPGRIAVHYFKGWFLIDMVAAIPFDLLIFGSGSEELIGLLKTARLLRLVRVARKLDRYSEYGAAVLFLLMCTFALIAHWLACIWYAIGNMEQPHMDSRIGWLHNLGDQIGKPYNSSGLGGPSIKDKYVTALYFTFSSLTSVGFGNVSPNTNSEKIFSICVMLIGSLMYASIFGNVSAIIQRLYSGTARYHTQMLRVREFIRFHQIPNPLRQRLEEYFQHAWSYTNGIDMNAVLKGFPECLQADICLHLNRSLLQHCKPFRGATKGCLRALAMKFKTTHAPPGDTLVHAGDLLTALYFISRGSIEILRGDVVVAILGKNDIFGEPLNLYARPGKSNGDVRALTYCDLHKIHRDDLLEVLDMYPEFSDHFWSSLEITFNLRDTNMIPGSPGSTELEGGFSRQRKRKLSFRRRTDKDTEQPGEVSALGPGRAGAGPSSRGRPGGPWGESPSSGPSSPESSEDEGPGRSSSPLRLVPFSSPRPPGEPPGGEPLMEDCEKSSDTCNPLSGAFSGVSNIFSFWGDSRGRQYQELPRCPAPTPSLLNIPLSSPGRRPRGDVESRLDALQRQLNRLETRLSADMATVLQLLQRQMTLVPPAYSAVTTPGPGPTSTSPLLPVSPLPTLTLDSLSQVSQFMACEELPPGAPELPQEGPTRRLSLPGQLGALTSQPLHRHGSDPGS
Outline: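 Concentration-response qHTS measuring drop in thallium-sensitive dye signal. U2OS cells carrying BacMam hERG; compound exposure ~10 min, then stimulation buffer and 2 min read at 1 sec intervals.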

SMILES	max response [1]	outcome [2]	outcome [3]	max response [4]	max response [5]	activity change % (negative = inhibition) [6]	activation [7]	activation [8]	Potency [9]	Potency [10]
O=C(O)/C=C/C(=O)O	-9.62%	inactive	inactive	-3.98%	8.67% (inactive)	3% (inactive)	-2.03% (inactive)	-1.19% (inactive)	–	–
CC(C)c1ccccc1	-7.95%	inactive	inactive	7.79%	6.96% (inactive)	6.43% (inactive)	0.723% (inactive)	-1.2% (inactive)	–	–
CC(C=O)Cc1ccc(C(C)(C)C)cc1 (stereo unspecified)	-4.78% and -12.5%	inactive	inactive	2.84% and -3.45%	-0.768% (inactive) and 2.1% (inactive)	4.73% (inactive) and 0.44% (inactive)	3.13% (inactive) and -1.47% (inactive)	–	inactive	–
O=[N+]([O-])c1c(Cl)cc(Cl)cc1Cl	-6.72%	inactive	inactive	-2.99%	8.69% (inactive)	3.07% (inactive)	1.35% (inactive)	-0.147% (inactive)	–	inactive
NC(=O)CCCCC(N)=O	-19.9%	inactive	inactive	-2.99%	6.15% (inactive)	2% (inactive)	-2.38% (inactive)	1.81% (inactive)	–	inactive
C/C(C=O)=C/c1ccccc1	-15.6%	inactive	inactive	2.35%	-7.56% (inactive)	-5.38% (inactive)	–	-1.45% (inactive)	–	inactive
Nc1cccc(O)c1	-4.39%	inactive	inactive	6.84%	1.85% (inactive)	-7.53% (inactive)	–	-1.16% (inactive)	–	inactive
CC(=O)c1ccc([N+](=O)[O-])cc1	-7.91%	inactive	inactive	4.7%	1.74% (inactive)	-0.995% (inactive)	–	0.321% (inactive)	–	inactive
CC(=C/C=C/C(C)=C/C=C/C=C(C)/C=C/C=C(C)/C=C/C(=O)O)/C=C/C(=O)O	-15.4%	inactive	inactive	-2.63%	-3.15% (inactive)	-8.7% (inactive)	-0.825% (inactive)	-0.299% (inactive)	–	inactive
Cc1c(N)cccc1N	-3.37%	inactive	inactive	-4.94%	-6.28% (inactive)	-2.96% (inactive)	–	-1.33% (inactive)	–	inactive
CCC(C)(C)C(=O)O	-9.68%	inactive	inactive	-3.08%	6.62% (inactive)	-3.87% (inactive)	0.0165% (inactive)	-0.114% (inactive)	inactive	–
CN(C)c1cccc(O)c1	-0.228%	inactive	inactive	-1.21%	8.46% (inactive)	5.73% (inactive)	–	-0.862% (inactive)	–	inactive
O=C(O)c1ccccc1C(=O)O	13.6%	inactive	inactive	4.98%	-5% (inactive)	0.364% (inactive)	-2.08% (inactive)	-0.93% (inactive)	–	inactive
CCCC(C)CO (stereo unspecified)	-14.8%	inactive	inactive	5%	-5.45% (inactive)	6.59% (inactive)	0.0206% (inactive)	-0.126% (inactive)	–	inactive
CNc1ccc([N+](=O)[O-])cc1	3.4%	inactive	inactive	8.47%	0.864% (inactive)	2.18% (inactive)	–	-1.5% (inactive)	–	inactive
c1ccc2c(c1)Oc1ccccc1S2	-9.36%	inactive	inactive	-7.12%	5.17% (inactive)	-3.93% (inactive)	0.189% (inactive)	-0.203% (inactive)	inactive	–
O=C1C=CCCC1	8.41%	inactive	inactive	-1.74%	-1.33% (inactive)	-3.89% (inactive)	-3.28% (inactive)	-0.0951% (inactive)	–	inactive
CC(C)N=C=NC(C)C	-13.3%	inactive	inactive	10.7%	7.57% (inactive)	1.37% (inactive)	1.3% (inactive)	-0.231% (inactive)	inactive	–
CCCCCCCCC/C=C/CC1CC(=O)OC1=O (stereo unspecified)	-0.831%	inactive	inactive	1.93%	19.9% (inactive)	2.72% (inactive)	3.69% (inactive)	-0.282% (inactive)	–	inactive
CSc1ccc(C=O)cc1	-15.5%	inactive	inactive	-1.24%	1.67% (inactive)	3.08% (inactive)	–	0.0922% (inactive)	–	inactive
CC#N	8.5%	inactive	inactive	-2.35%	10.2% (inactive)	12.3% (inactive)	-3.18% (inactive)	-1.06% (inactive)	–	inactive
COC(=O)CCCC(=O)OC	-5.09%	inactive	inactive	-9.56%	-11% (inactive)	-27% (inactive)	-1.04% (inactive)	-0.14% (inactive)	–	inactive
CCCCC(C=O)CC (stereo unspecified)	4.08%	inactive	inactive	2.69%	7.22% (inactive)	14.6% (inactive)	–	-0.855% (inactive)	–	inactive
Cc1ccc(C#N)cc1	3.27%	inactive	inactive	-3.82%	0.597% (inactive)	4.16% (inactive)	–	0.0681% (inactive)	–	inactive

SMILES	max response [1]	outcome [2]	outcome [3]	max response [4]	max response [5]	activity change % (negative = inhibition) [6]	activation [7]	activation [8]	Potency [9]	Potency [10]
O=C(Cl)c1cccc([N+](=O)[O-])c1	14.1%	inactive	inactive	0.426%	24.8% (inactive)	5.89% (inactive)	–	-0.912% (inactive)	–	inactive
C(=C/c1ccccc1)/c1ccccc1	-10%	inactive	inactive	-6.97%	-3.93% (inactive)	-6.07% (inactive)	-2.17% (inactive)	-0.123% (inactive)	–	–
CC1(N)CCC(C(C)(C)N)CC1 (stereo unspecified)	-6.34%	inactive	inactive	4.37%	0.335% (inactive)	-1.11% (inactive)	0.302% (inactive)	-1.08% (inactive)	–	inactive
Cc1cc([N+](=O)[O-])ccc1N	-1.24%	inactive	inactive	-8.79%	2.58% (inactive)	-9.22% (inactive)	-4.49% (inactive)	-0.648% (inactive)	inactive	–
CC(=O)Nc1ccccc1C	-2.35%	inactive	inactive	-11.2%	2.75% (inactive)	4.18% (inactive)	0.555% (inactive)	-0.805% (inactive)	–	inactive
CC(C)CCOC(=O)/C=C/c1ccccc1	7.69%	inactive	inactive	5.75%	-10.7% (inactive)	-18.5% (inactive)	1.36% (inactive)	-1.28% (inactive)	–	22.4 µM (active)
CC(C)(O)C(=O)O	-2.22%	inactive	inactive	2.28%	3.29% (inactive)	8.51% (inactive)	-1.64% (inactive)	-0.233% (inactive)	–	inactive
O=C(O)CCSSCCC(=O)O	1.51%	inactive	inactive	-12%	-2.74% (inactive)	-3.23% (inactive)	–	-1.14% (inactive)	–	inactive
COCCOC(=O)c1ccccc1C(=O)OCCOC	-5.12%	inactive	inactive	-3.43%	23.2% (inactive)	–	-1.05% (inactive)	0.152% (inactive)	inactive	inactive
CC(N)CN (stereo unspecified)	-2.32%	inactive	inactive	-2.44%	12.6% (inactive)	–	-0.238% (inactive)	0.0382% (inactive)	inactive	inactive
CCCCCCCCCCCCC1CO1 (stereo unspecified)	-5.24%	inactive	inactive	-6.03%	7.51% (inactive)	–	–	0.702% (inactive)	–	inactive
CCN(C(=O)N(CC)c1ccccc1)c1ccccc1	6.15%	inactive	inactive	-7.14%	0.622% (inactive)	–	–	–	inactive	inactive
CC(=O)c1cc(C)oc1C	-2.61%	inactive	inactive	4.07%	0.525% (inactive)	–	-2.3% (inactive)	-0.373% (inactive)	–	inactive
ClCCl	-5.75%	inactive	inactive	3.57%	5.83% (inactive)	–	-4.34% (inactive)	–	inactive	inactive
NC(=O)/N=N/C(N)=O	-17.5%	inactive	inactive	-9.97%	-2.12% (inactive)	–	-0.505% (inactive)	2.36% (inactive)	–	inactive
O=[N+]([O-])c1ccc(Cl)cc1Cl	-6.43%	inactive	inactive	-4.28%	10.3% (inactive)	–	–	0.0961% (inactive)	–	inactive
C=C(C)C1CC=C(C)C(OC(C)=O)C1 (stereo unspecified)	-3.57%	inactive	inactive	-6.8%	1.02% (inactive)	–	1.6% (inactive)	–	–	inactive
CCCCC(CC)COC(=O)CCCCC(=O)OCC(CC)CCCC (stereo unspecified)	-13% and -12.5%	inactive	inactive	-3.16% and -14.9%	12% (inactive) and 4.32% (inactive)	–	-0.514% (inactive) and -0.3% (inactive)	0.278% (inactive) and -0.188% (inactive)	inactive	inactive
FC(F)(F)c1ccccc1Cl	-12.9%	inactive	inactive	-4.91%	-5% (inactive)	–	1.57% (inactive)	-0.494% (inactive)	inactive	inactive
O=Cc1ccc(CO)o1	-13.3%	inactive	inactive	0.176%	8.3% (inactive)	–	-2.06% (inactive)	–	–	inactive
O=C1OC(=O)c2cc([N+](=O)[O-])ccc21	18.2%	inactive	inactive	10.4%	1.57% (inactive)	–	1.53% (inactive)	-0.857% (inactive)	–	inactive
O=C(O)c1c(Cl)cccc1Cl	-13.5%	inactive	inactive	2.22%	13.3% (inactive)	–	-0.426% (inactive)	–	inactive	inactive
CC(C)CO	-16%	inactive	inactive	-8.16%	-7% (inactive)	-17.4% (inactive)	–	-1.15% (inactive)	–	–
